Bioassay records as filed in PubChem BioAssay.
An excerpt weighted towards active compounds, which were near 32% of everything screened.
CYP2C19 activ – activators of human cytochrome P450 2C19. recombinant CYP2C19, luciferin-H EGE luminescence; active compounds read high; 0 = fully inhibited enzyme, 1 = untreated enzyme. activation factor at 5 µM. 96,000 tested, under 10 active. AID 1025;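 active = activation factor of at least 2 at 5 µM in the primary screen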;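 note: 0 = wells with 2.5 mM tranylcypromine and 1 = vehicle-only wells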
Target sequence (P33261 whole entry, looked up): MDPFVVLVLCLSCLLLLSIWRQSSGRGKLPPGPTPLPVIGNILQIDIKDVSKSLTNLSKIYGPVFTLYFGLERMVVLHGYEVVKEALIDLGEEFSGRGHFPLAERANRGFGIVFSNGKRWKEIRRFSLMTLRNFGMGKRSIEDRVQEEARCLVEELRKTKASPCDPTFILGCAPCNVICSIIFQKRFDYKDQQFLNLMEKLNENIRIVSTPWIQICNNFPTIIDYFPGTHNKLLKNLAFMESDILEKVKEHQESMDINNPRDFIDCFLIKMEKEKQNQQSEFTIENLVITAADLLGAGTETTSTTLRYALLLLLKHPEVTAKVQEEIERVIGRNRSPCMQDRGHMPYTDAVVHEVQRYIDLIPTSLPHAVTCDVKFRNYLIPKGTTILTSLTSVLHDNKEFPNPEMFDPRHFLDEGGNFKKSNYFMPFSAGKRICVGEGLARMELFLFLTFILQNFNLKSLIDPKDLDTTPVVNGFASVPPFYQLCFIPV
CYP2C9 inhib – blocks human cytochrome P450 2C9 | CYP2C9 Supersomes, luciferin-H conversion, luminescence | AID 777 | inhibition, % at 5 µM | actives 20% (n = 96,000);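 active = blocking of liver enzyme CYP2C9 beyond about 50% at 5 µM, limit read from the data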
PostGolgi yeast – growth inhibition of a yeast mutant, post-Golgi transport screen; actives 0.9% (n = 98,000); post-Golgi transport phenotypic cell assay; inhibition, % at 10 µM;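 note: yeast cells grown in 1536-well plates; yeast grown about 18 h at 30C before absorbance read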
CYP2C9 act – activators of human CYP2C9; recombinant CYP2C9, luciferin-H conversion, luminescence; active compounds read high; factor 1 = untreated enzyme, 0 = blocked; activation factor at 5 µM; actives 1.4% (n = 96,000); AID 1024;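 active = activation factor of 2 or more for CYP2C9 at a 5 µM dose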;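 note: 0 = sulfaphenazole-blocked wells and 1 = vehicle-only wells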
PostGolgi ctrl – yeast control strain growth, post-Golgi counter-screen; inhibition, % at 10 µM; efflux-deficient yeast background strain, growth absorbance A615, 16 h; actives 5% (n = 98,000)
CYP2C19 inhib – blocks human cytochrome P450 2C19; CYP2C19 Supersomes, luciferin-H EGE luminescence, 30 min; P33261; inhibition, % at 5 µM; AID 778; actives 21% (n = 96,000);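 active = CYP2C19 inhibition above a set limit at 5 µM in the primary screen, cut at about 50% in these data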;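 note: plate controls were negative control wells for no effect and 2.5 mM tranylcypromine positive control for full effect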
Numbers without * were called inactive; / = no result given. Cut-off read from the data, not from the text of the source, unless noted: active = inhibition above about 30%; inactive = the rest.

SMILES	CYP2C19 activ	CYP2C9 inhib	PostGolgi yeast	CYP2C9 act	PostGolgi ctrl	CYP2C19 inhib
Cc1ccc(C)c(N2CCN(C(=O)COc3cc(=O)n(C)c4ccccc34)CC2)c1	0.8	3	2	1	38*	17
Cc1cc(C)c(NC(=O)CN(C2CCCCC2)C2CCCCC2)c(C)c1	1.2	-25	32*	1.2	53*	-16
O=C1C2C3C=CC(O3)C2C(=O)N1CC(O)c1ccccc1 (configuration not stated)	0.9	-7	-1	1.1	-2	8
COc1cccc(/C=N/n2c(N)c(S(=O)(=O)c3cccs3)c3nc4ccccc4nc32)c1	1	8	3	0.9	4	3
CC(=O)c1ccc(NS(=O)(=O)c2ccc(CC(C)C)cc2)cc1	0.3	86*	-3	0.1	-5	67*
CCOC(=O)c1c(C)oc2cc(Br)c(OC(=O)N3CCOCC3)cc12	0.2	51*	24	0.5	1	76*
N#C/C(=C\c1ccc(Sc2nc3ccccc3[nH]2)o1)c1ccccc1	0.1	95*	-9	0	54*	86*
CCC(CC)C(=O)Nc1ccc(C)c(O)c1	1	6	0	0.9	24	2
Cc1nnc2sc(-c3cccc(NC(=O)c4cccnc4)c3)nn12	1	2	0	1	1	1
COc1ccc(OC)c(NC(=O)CC(NCCC2=CCCCC2)C(=O)O)c1 (configuration not stated)	1	34	-3	0.7	9	4
O=C1CC(c2ccccc2)NC(=O)N1 (configuration not stated)	1	-2	-3	1	2	-1
CC(C)CC(=O)NC(=S)Nc1ccc(NC(=O)c2cccs2)cc1	0.9	12	-6	0.9	0	6
O=C(NCc1ccco1)c1ccc2c(=O)n(Cc3ccco3)c(SCC(=O)N3CCCC3)nc2c1	0.8	64*	-5	0.4	0	23
COC(=O)CCC(=O)Nc1cccc2ccccc12	1	-11	11	1.1	34*	3
Cn1c(=O)cc(OCCCC(=O)NCc2ccccn2)c2ccccc21	0.9	1	4	1	0	8
c1cncc(-c2nnc3sc(C4CCCCC4)nn23)c1	0.1	34	11	0.7	0	94*
CCOC(=O)c1nnn(-c2nonc2N)c1CSc1ccccc1	0.8	49	-6	0.5	11	16
Cc1ccc(CNC(=O)CCc2nc(-c3cccs3)no2)cc1	0.3	68*	-7	0.3	43*	70*
Cc1cc(C)n(-c2c(F)c(F)c(CO)c(F)c2F)n1	1.1	-13	0	1.1	0	-14
CCOC(=O)Cc1c(C)nc2c(-c3ccc(Cl)cc3)c(C)[nH]n2c1=O	0.4	9	-5	0.9	4	56*
COc1nc(OCCNC(=O)Nc2ccccc2)nc(N(C)C)n1	0.3	46	2	0.5	7	71*
Cn1c2c(c(=O)n(C)c1=O)C(C(F)(F)F)(C(F)(F)F)N=C(c1ccc(Cl)cc1)N2	0.9	89*	47*	0.1	68*	14
N#CC1=C(N)Oc2cc(O)ccc2C1c1cccs1 (configuration not stated)	0.2	74*	-7	0.3	-1	76*
COc1ccc(C)cc1NC(=O)c1cnc2sccn2c1=O	1	-9	/	1.1	/	4
O=C(CSc1nnnn1Cc1ccccc1)Nc1ccc2c(c1)OCCO2	0.2	83*	16	0.2	3	82*
SMILES	CYP2C19 activ	CYP2C9 inhib	PostGolgi yeast	CYP2C9 act	PostGolgi ctrl	CYP2C19 inhib
COC(=O)C1CC(O)CN1C(=O)c1ccco1 (configuration not stated)	1.2	-22	-1	1.2	34*	-23
CCCCn1c(=NC(=O)c2ccc3c(c2)OCO3)c(C#N)cc2c(=O)n3cccc(C)c3nc21	0.6	57*	6	0.4	11	36
COCCN(C(=O)CCC(=O)Nc1cccnc1)C(C(=O)NC1CCCCC1)c1ccccc1 (configuration not stated)	0.8	26	1	0.7	8	16
Cc1ccc2c(CSc3nnc(N)s3)cc(=O)oc2c1	0.2	40	-3	0.6	25	85*
Cc1cc(C)c(C)c(S(=O)(=O)Nc2ccc(OCC(=O)O)cc2)c1C	1.1	76*	-3	0.2	1	-8
CCCNC(=O)c1cccc(COCC(F)(F)C(F)F)c1	0.5	31	7	0.7	1	48
O=C(C1CCC1)N1CCN(Cc2ccccc2)CC1	0.1	32	12	0.7	5	93*
CCOC(=O)N1CCC(NC(=O)c2cc3c(-c4cccc(OC)c4)nn(C)c3s2)CC1	0.8	42	-6	0.6	0	25
Cc1cc(C(F)(F)F)n2ncc(C(=O)O)c2n1	1.2	-99	-2	2*	-8	-22
COc1ccc(-c2c[n+]3c4n2CCCCC4=C(c2ccccc2)C3)cc1	1.1	-1	-8	1	10	-11
COc1ccc(-c2cc(-c3cc(OC)ccc3O)[nH]n2)cc1	0.9	38	-2	0.6	28	13
Cc1ccc(S(=O)(=O)Oc2ccc(/C=C(/NC(=O)c3ccccc3)C(=O)Nc3ccccc3)cc2)cc1	0.7	59*	9	0.4	20	33
O=C1OC(N2CCN(C(=O)C3CCCO3)CC2)c2ccccc21 (configuration not stated)	1.1	-10	8	1.1	-2	-12
COCCn1c(SCc2c(F)cccc2Cl)nc2c1c(=O)[nH]c(=O)n2C	0.5	23	-1	0.8	-2	46
CC(=O)Oc1cc2oc(=O)cc(C)c2cc1OC(C)=O	1	-6	2	1.1	11	-2
COc1ccc(Cl)cc1NC(=O)CSc1nnc(COc2ccccc2)n1N	0.6	-58	1	1.6	8	44
CC(c1ccccc1F)n1cc(C(=O)NCCc2ccco2)nn1 (configuration not stated)	0.6	58*	13	0.4	8	35
CCC(=O)NCCc1c[nH]c2ccccc12	0.9	-8	2	1.1	3	12
O=C(CSc1nnc(-c2cccnc2)n1Cc1ccco1)c1ccc(Br)cc1	0.1	80*	-4	0.2	-1	88*
Cc1ccc2c(c1)sc1nc(=O)n(-c3cccc(Cl)c3)c(=O)n12	0.7	4	-5	1	0	26
COc1ccc(C(=O)Cc2cc(OC)c(OC)cc2[N+](=O)[O-])cc1	0.9	-30	-20	1.3	-5	8
